SMN2 splice up: qHTS Assay for Enhancers of SMN2 Splice Variant Expression; HEK293 SMN2-luciferase splicing reporter, luminescence, 30-36 h; Potency, µM (doses to about 46.1 µM), usual class: activators; 210,000 compounds, 2.8% hits; further: nearly all actives have a fitted effect of over 55% in size
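HEK293 cells carry an SMN2 […]–luciferase reporter in which exon 7 inclusion puts luciferase in frame. Cells were plated 10-12 h before compound addition, then incubated 30-36 h at 37C. ONE-Glo luminescence was read; sodium butyrate at 4.5 mM final served as control.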
ELG1 genotoxic: qHTS screen for small molecules that induce genotoxicity in human embryonic kidney (HEK293T) cells expressing luciferase-tagged ELG1. HEK293T ELG1-luciferase reporter, luminescence, 16 h. Potency, µM (highest dose often 46 µM), hits mostly activators. 330,000 compounds, 1.3% hits; further: nearly all actives have a fitted effect of over 60% in size
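16 hr compound incubation (37 °C, 5% CO2) of HEK293T cells carrying luciferase-tagged ELG1; luciferase then measured by ONE-Glo luminescence after 30 min at RT.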
Rab9 prom act: qHTS Assay for Rab9 Promoter Activators. Huh7 Rab9 promoter-luciferase reporter, luminescence, 24 h. Potency, µM (series often up to 9.22 µM), actives largely listed as activators. 320,000 compounds, 2.8% hits. AID 485297, 2010; further: nearly all actives have a fitted effect of over 60% in size
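Huh7 cells stably carrying a Rab9 promoter-luciferase reporter, 1500 cells per well in OP-MEM I with 10% FBS, treated with compound 24 hours at 37C. Luciferase activity read by luminescence after 10 minutes with Amplite reagent.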
FLuc modulator: qHTS profiling assay for firefly luciferase inhibitor/activator using purifed enzyme and Km concentrations of substrates (counterscreen for miR-21 project). Luciferin 4-monooxygenase (Photinus pyralis), P08659. purified FLuc, Km substrates, luminescence inhibition. Potency, µM (highest dose often 57.5 µM), actives largely listed as inhibitors. 360,000 compounds, 6.9% hits. AID 588342, 2011; further: nearly all actives have a fitted effect of over 55% in size
Target sequence (P08659 whole entry, looked up): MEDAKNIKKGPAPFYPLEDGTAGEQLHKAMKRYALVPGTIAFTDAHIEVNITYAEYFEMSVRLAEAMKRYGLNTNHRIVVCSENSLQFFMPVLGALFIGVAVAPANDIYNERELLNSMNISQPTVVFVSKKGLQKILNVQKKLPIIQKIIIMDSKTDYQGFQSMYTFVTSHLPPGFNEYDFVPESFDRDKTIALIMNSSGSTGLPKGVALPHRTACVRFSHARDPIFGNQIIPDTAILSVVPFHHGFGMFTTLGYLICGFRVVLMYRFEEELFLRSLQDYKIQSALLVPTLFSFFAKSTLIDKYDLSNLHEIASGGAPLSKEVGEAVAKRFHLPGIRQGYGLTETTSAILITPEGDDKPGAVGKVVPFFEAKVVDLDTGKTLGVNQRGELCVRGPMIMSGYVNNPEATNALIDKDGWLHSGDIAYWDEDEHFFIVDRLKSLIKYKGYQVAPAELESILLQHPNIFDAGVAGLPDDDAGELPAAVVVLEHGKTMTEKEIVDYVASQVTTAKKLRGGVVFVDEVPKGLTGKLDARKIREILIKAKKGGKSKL
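Biochemical qHTS of compounds, final roughly 60 µM downward over six points, against 10 nM purified firefly luciferase using Km concentrations of substrates (10 uM D-luciferin, 10 uM ATP) in Tris acetate pH 7.5 buffer; luminescence output.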
KinaseGlo FLuc: Counterscreen for Luciferase (Kinase-Glo TM) Inhibition; Luciferin 4-monooxygenase (Photuris pensylvanica), Q27757; Kinase-Glo luciferase, ATP luminescence, 8 min; Potency, µM (highest dose often 38.3 µM), hits mostly inhibitors; 200,000 compounds, 0.28% hits; AID 1379, 2008; further: nearly all actives have a fitted effect of over 60% in size
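Substrate mix (final 50 mM imidazole pH 7.2, 50 mM KCl, 7 mM MgCl2, 10 uM ATP, 0.01% Tween 20, 0.05% BSA) plus pin-tool compound, then Kinase-Glo detection mix; 8 min ambient, luminescence read.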
NPC1 promoter act: qHTS Assay for NPC1 Promoter Activators. Huh7 NPC1 promoter luciferase reporter, 24 h. Potency, µM (doses to about 9.22 µM), most hits filed as activators. 320,000 compounds, 2.4% hits. AID 485313, 2010; further: nearly all actives have a fitted effect of over 60% in size
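Compounds in DMSO were transferred onto Huh7 NPC1-luciferase reporter cells pre-incubated 2 h; after 24 h at 37 °C, Amplite reagent was dispensed and luminescence recorded 10 min later.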
A number is an active result; - = inactive; ? = inconclusive; . = no result given; [ ] = remark or other dose. An excerpt weighted towards active compounds, which were near 7.3% of everything screened. The call rests on the fitted dose curve; in most records, active means well fitted curve in the direction sought with a large enough effect; inconclusive means small, poorly fitted or top-dose-only effect, or another doubt; inactive means no such curve, though single readings can be large; an effect the other way counts as inactive or inconclusive.

SMILES	SMN2 splice up	ELG1 genotoxic	Rab9 prom act	FLuc modulator	KinaseGlo FLuc	NPC1 promoter act
COc1ccc2[nH]c(-c3cccc(F)c3)cc(=O)c2c1	11µM	13µM	-	15µM	-	-
COc1cc(NC(=O)c2ccc(C)cc2C)ccc1NC(=O)c1cccs1	.	-	-	?	.	-
COc1cccc(N2CCN(C(=O)c3cc4c(=O)n(Cc5cccs5)ccc4nc3C)CC2)c1	.	.	.	-	.	.
COc1ccc(OCCNC(=O)c2ccccc2Cl)cc1	.	-	-	-	.	-
Cc1ccc2cc(CN(Cc3ccco3)S(=O)(=O)c3c(C)ccc4nsnc34)c(=O)[nH]c2c1	35µM	-	-	-	-	-
COc1cccc(C(=O)Nc2ccc3ccccc3c2)c1	.	?	0.79µM	0.48µM	.	3.2µM
Cc1cccc(N2CCN(C(=O)Cn3c(C)c4cnn(-c5ccccc5)c(=O)c4c3C)CC2)c1C	-	.	.	-	.	.
CC(=O)Oc1ccc(C(=O)Cc2ccc3ccccc3n2)c(O)c1C	?	?	?	5.36µM	-	?
O=C(c1ccc(Cl)c([N+](=O)[O-])c1)N1CCCc2ccccc21	.	-	-	19µM	.	-
C/C=C\C[C@@H](C)[C@@H](O)[C@H]1C(=O)N[C@@H](CC)C(=O)N(C)CC(=O)N(C)[C@@H](CC(C)C)C(=O)N[C@@H](C(C)C)C(=O)N(C)[C@@H](CC(C)C)C(=O)N[C@@H](C)C(=O)N[C@H](C)C(=O)N(C)[C@@H](CC(C)C)C(=O)N(C)[C@@H](CC(C)C)C(=O)N(C)[C@@H](C(C)C)C(=O)N1C	.	.	.	.	-	.
Cc1cc2c(=O)oc(-c3ccc(F)cc3)nc2s1	.	-	-	-	-	-
COc1ccc(Br)cc1C(=O)Nc1nc2ccc(F)cc2s1	-	.	.	?	.	.
Cc1csc2nc(COc3ccccc3NC(=O)c3ccccc3Cl)cc(=O)n12	-	.	.	-	.	.
O=Cc1cccc(Br)c1	-	.	.	.	.	.
CCCN1C(=O)/C(=C2\SC(N3CCCCC3)=NC2=O)c2ccccc21	-	-	2.82µM	2.13µM	-	1.26µM
Cc1ccc2nc(-c3ccc(C)c(NC(=O)CSc4ccc(Cl)cc4)c3)oc2c1	?	.	.	5.4µM	.	.
CCN(CC)S(=O)(=O)c1ccc(C(=O)NCCSc2c(-c3ccc(F)cc3)[nH]c3ccccc23)cc1	-	.	.	-	.	.
CCOc1ccc(NC(=O)CSc2oc(-c3ccco3)nc2S(=O)(=O)c2ccc(Cl)cc2)cc1	-	.	.	-	.	.
CC(CC(=O)Nc1nc2ccccc2[nH]1)n1ccnc1 (configuration not stated)	-	-	-	-	-	-
c1ccc2oc(SCc3cn4ccsc4n3)nc2c1	?	?	3.55µM	9.53µM	-	2.82µM
Cc1ccc(C)c(NC(=O)N2CCN(C(=O)c3nsc4ccccc34)CC2)c1	.	.	.	-	.	.
O=C(c1ccc(Br)cc1)N1CCC(C(=O)N2CCN(c3ccccc3)CC2)CC1	.	-	-	-	.	-
COc1ccccc1CC(=O)Nc1ccc(NC(=O)c2cccs2)cc1	.	-	-	-	.	-
CCOC(=O)c1ccc(NC(=O)c2ccccc2)cc1	10µM	?	2.8µM	-[2.3 µM]	-	2.8µM
COCCN=c1scc(-c2cccs2)n1/N=C(\C)c1ccco1	?	-	2.51µM	9.53µM	-	?
SMILES	SMN2 splice up	ELG1 genotoxic	Rab9 prom act	FLuc modulator	KinaseGlo FLuc	NPC1 promoter act
Oc1ccc(-c2nc3ccccc3s2)c(O)c1	.	?	3.98µM	6.01µM	.	2.82µM
Cc1cc(C(=O)N/N=C/c2cc(Cl)cc([N+](=O)[O-])c2O)n[nH]1	.	-	-	27µM	.	-
Nc1c(C(=O)Nc2ccc(C(F)(F)F)cc2)sc2nc(-c3cccs3)ccc12	-	.	.	-	.	.
Cc1ccc(C(=O)Nc2cc3c(cc2Cl)OCCCO3)cc1	11µM	?	2µM	7.6µM	-	1.8µM
Cc1ccc(NC(=O)C(=O)NCC2CCCO2)cc1C (configuration not stated)	11µM	8.2µM	1.3µM	?	-	2.8µM
CC(=O)c1cccc(NC(=O)NCc2ccc3c(c2)OCO3)c1	.	-	-	?	.	-
Cc1c(CC(=O)N[C@@H](C)C(=O)O)c(=O)oc2cc3oc4c(c3cc12)CCCC4	.	-	-	16.9µM	.	-
CCOc1ccccc1OCC(=O)Nc1nc2ccccc2[nH]1	-	-	-	15µM	-	-
